Test results: ChEMBL document CHEMBL3988442, “University of Dundee, Small-Polar-MMV Screening Library” (2021)
Among all 48,000 compounds or so, about 13,000 (27%) showed an effect of 50% or more. This is one part of the list.

These compounds were tested on Wolbachia pipientis (assay: Anti-Wolbachia Cell-Based Screen). Conditions: 5 µM.
Type: functional
Parameters: scale not given: in the data most compounds retested in dose-response had high values

Compound | Percent Effect [%]
Cc1ccc(C(C)NC(=O)Cc2c(C)nc3c(c2C)c(=O)[nH]n3C)o1 (stereo not given) | -8.138
Cc1ccccc1C1CCN(C(=O)CCNC(=O)C(C)(C)C)C1 (stereo not given) | -3.334
CC(=O)N1CCC(C(=O)NCCc2c[nH]c3cc(C)ccc23)CC1 | 104
CC(C)n1ccnc1CN1CCCN(C(=O)c2cc(Cl)c[nH]2)CC1 | 1.928
CC(=O)N1CC2(CCN(C(=O)c3ccoc3)C2)C1 | -7.067
O=C(CN1CCc2c(ncn2C2CC2)C1)NC1CCN(C2CC2)CC1 | 121.2
CC(C)c1ncc2c(n1)CN(Cc1nc(-c3cccnc3)no1)CC2 | 97.53
CC(C)N(CC(N)=O)Cc1c(Cl)ccc2cccnc12 | 35.48
O=C(NCC1(O)CCC1)c1c(O)cc(Cl)cc1Cl | 97.98
O=C(O)C(F)(F)F.O=C(O)C(F)(F)F.c1ccc(OCc2nnc3n2CCN(CC2CCOCC2)C3)nc1 | 15.11
COCCN(C)c1ccc(NCc2ccsc2)nc1 | -10.25
CCOCCCn1c(NC(=O)c2cnn(C)c2)nc2ccccc21 | -0.9199
Cc1cnn(CCC(=O)N2CCN(c3nc(C)cs3)CC2)c1 | -7.951
Cc1c(C(N)=O)sc2nc(C(F)(F)F)ccc12 | -3.926
Cl.O=C(CCC1CCCC1)NCCn1nc(C2CCNC2)c2nccnc21 (stereo not given) | -7.206
NC(=O)NC(=O)CCN1C(=O)CC(Cc2ccc(F)cc2)C1=O (stereo not given) | 2.732
O=C(c1ccccn1)N1CCc2ncnc(N3CCOCC3)c2CC1 | -1.06
Cc1nn(C)c(C)c1C1COCCN1C(=O)c1ccccc1 (stereo not given) | -4.407
N#Cc1ccccc1N1CCN(CCC(=O)N2CCOCC2)CC1 | 8.66
N#CC1(NC(=O)c2nccc3ccccc23)CCC2(CC1)OCCO2 | 0.4939
Cc1ccc(N2CC3(COCCN(Cc4nccs4)C3)OCC2=O)s1.O=C(O)C(F)(F)F (stereo not given) | -2.22
CO[C@H]1COCCN(C(=O)c2cc(C)oc2C(F)(F)F)C1 | -0.5452
Cc1nc(CNCC2Cn3nncc3CO2)cs1.O=C(O)C(F)(F)F (stereo not given) | 95.04
N#Cc1nccnc1NCCC1CCN(CC(F)(F)F)CC1 | -10.09
CN(C)C(=O)CN1C[C@@H]2CC[C@H](C1)N(Cc1ccccc1OCCO)C2 | -40.78

Compound | Percent Effect [%]
CN1CC[C@H]2[C@H](C[C@@H](Cn3cncn3)N2c2nccs2)C1 | -5.255
Cn1cccc1C(CNC(=O)COc1ccc(Cl)cc1Cl)N1CCCC1 (stereo not given) | -0.05475
O=C(O)C(F)(F)F.O=C([C@H]1CC[C@@H]2[C@@H](CCN2Cc2ccc(F)cc2)O1)N1CCCO1 | -3.999
O=S(=O)(c1cc2ccccc2o1)N1CCCC1 | -2.177
COc1ncc(CN2CC[C@@](C)(O)[C@H](Oc3cccc(F)c3)C2)cn1 | 2.732
CC(=O)N1CCC2(CCCN(Cc3ccc(Cl)c(C(F)(F)F)c3)C2)C1 (stereo not given) | 5.734
CCC(C)(C)NC(=O)CSCc1ccc(S(=O)(=O)N(C)C)o1 | 5.588
Cc1c(C(=O)NS(=O)(=O)c2ccc(F)cc2)cnn1CC(C)C | 6.603
CCc1n[nH]c(C2CN(C(=O)c3ccc(NC4CC4)nc3)CCO2)n1 (stereo not given) | 134.6
CCOc1ccccc1C(CC(=O)N(C)C)NC(C)=O (stereo not given) | -2.972
CSCCCN1CCn2nc(CNC(=O)N(C)C)cc2C1 | -17.64
CCN1CCOC(CNCc2ccccc2OCC(=O)N(C)C)C1 (stereo not given) | -2.531
O=S1(=O)CCC(N(Cc2nc(-c3ccccn3)no2)Cc2cccs2)C1 (stereo not given) | 124.4
COCCNC(=O)[C@H]1C[C@@H]2CCN(c3ncccn3)C[C@@H]2O1 | 107.5
O=C(CCCn1cncn1)N1CCCC1c1noc(C2CC2)n1 (stereo not given) | 94.63
CC(C)N(C)CC(=O)NCC(Cc1ccc(F)cc1)C(N)=O (stereo not given) | 103.5
CN1CCC(N[C@@H]2CO[C@H](CNC(=O)Nc3ccccc3)[C@H]2O)CC1 | -15.1
CNC(=O)c1cc2c(s1)CCN(C(=O)CCC1CCCN(C)C1)C2 (stereo not given) | -26.69
CC(C)C(=O)NCc1cccc(N2CCCCC2=O)c1 | -5.894
CCC(NC1CSCCSC1)c1ccc(S(C)(=O)=O)cc1 (stereo not given) | 107.2
Cc1ccc(CC(=O)N2CCOC(c3ncc(CN(C)C)[nH]3)C2)s1 (stereo not given) | 104.7
COc1cc(Cl)cc(CN2CCCC(N3CCOCC3)C2)c1OC (stereo not given) | 106.9
NCCn1nc(C2CCN(Cc3ccc(Cl)c(Cl)c3)C2)c2nccnc21 (stereo not given) | 1.426
COc1ccccc1CNC(=O)N1CCCC(CO)C1 (stereo not given) | 3.322
CCC(Nc1ccc(Oc2ccccc2OC)cc1)C(N)=O (stereo not given) | 11.69

Compound | Percent Effect [%]
CC(C)Nc1nc2c(c(NC3CC3)n1)CCN(C(=O)C1CCOC1)CC2 (stereo not given) | 25.31
Cc1ncsc1CN1C[C@@H]2COC[C@]2(CNC(=O)c2ccco2)C1.O=C(O)C(F)(F)F | -13.65
CN(Cc1ccco1)C(=O)CN1CCN(C)c2ccccc2C1 | -2.251
CCCS(=O)(=O)NCCc1ncc(CC)s1 | 98.37
CCC(C)(C)n1nnnc1C(c1cccs1)N1CCc2ccccc2C1 (stereo not given) | 110.2
CCCS(=O)(=O)NC1CCN(c2nnc(C)c(C)c2C#N)CC1 | -4.578
Cc1c(F)cc(C(=O)NCC(F)(F)F)cc1NCC(=O)N(C)C | 4.918
Cc1cnc2n(c1=O)CC(C(=O)Nc1ccccc1Cl)CS2 (stereo not given) | -3.995
CNS(=O)(=O)c1ccc(CNC(=O)NCc2cc[nH]n2)cc1 | -14.1
CCOCc1nc(-c2ccc(F)cc2Cl)n(C2CCN(C)CC2)n1 | 110.7
OCC1CCCN1c1cc(NCCNc2ccccn2)ncn1 (stereo not given) | 1.6
O=C(C1CCOCC1)N1CC[C@@H]2[C@H]1CCC(=O)N2c1ccccc1 | -23.21
O=C1O[C@@H]2CN(c3ccc(Cl)cn3)C[C@@H]2N1CCc1ccc(F)cc1 | 15.74
COCCNC(=O)NCCc1ccn(-c2ccccc2)n1 | 4.023
Fc1cccc(N2CCCC3(CN(Cc4ccccn4)CCO3)C2)c1.O=C(O)C(F)(F)F.O=C(O)C(F)(F)F.O=C(O)C(F)(F)F (stereo not given) | -3.088
Cc1cnc(C(=O)N2CCCCC2c2[nH]ncc2S(C)(=O)=O)cn1 (stereo not given) | -8.056
Cc1ccc2c(c1)c(CNC(=O)C1CC(=O)N(C3CC3)C1)nn2C (stereo not given) | 1.98
CCc1ccc2c(c1)C(CCNC(=O)CSC(F)(F)F)C(=O)N2 (stereo not given) | 2.698
CCc1cccc(OC2CN(C(=O)[C@@H](N)[C@@H](C)O)C2)c1 | -4.168
Cc1ccc(NC(=O)CN2CCOCC2)c(F)c1 | 133.3
Cc1csc(CNC(=O)Nc2cc(C(F)(F)F)c[nH]c2=O)n1 | -4.751
Cc1nc(C(Cc2ccsc2)NC(=O)CN2CCOCC2)sc1C (stereo not given) | 171.6
CSc1ncc(C(=O)NCc2cc3n(n2)CCCN(CC(C)C)C3)cn1 | 10.82
Cc1cc(C(=O)NC(CC(C)C)C(=O)Nc2cc[nH]n2)c(C)o1 (stereo not given) | 2.286
Cc1nn(C)c(Oc2cccnc2)c1NC(=O)C1CCCO1 (stereo not given) | 5.234

Compound | Percent Effect [%]
O=C(c1cc(-c2ccco2)nc2c(Cl)cccc12)N1CCS(=O)(=O)CC1 | -1.812
CN(C)c1ncccc1CNC(=O)N1CCN(C)c2ccccc2C1 | -11.25
CC(O)(CN1CCN(CCO)CC1)c1cccc(C(F)(F)F)c1 (stereo not given) | 117
CN1CCN(C(=O)c2csnn2)c2ccccc21 | 10.7
CCCNC(=O)C(C)Nc1ccc(COCC)cc1 (stereo not given) | -5.955
Cc1cc(C)c(NC(=O)Nc2cnn(CC(O)CN(C)C)c2)c(C)c1 (stereo not given) | 101.9
CC(C)CCN(c1cn[nH]c1)S(=O)(=O)c1cccc(C#N)c1 | -0.3515
CCOc1ccc(Cl)cc1C(C(=O)O)N1CCCC1 (stereo not given) | -26.77
COC(=O)CCNC(=O)c1ccc(OCc2ccccc2)nc1 | 0.7688
COCCOCC(=O)Nc1cc(C)ccc1F | 111.1
CN(C(=O)c1ccc[nH]1)C1CCC(NC(=O)OC(C)(C)C)CC1 (stereo not given) | -42.92
CCc1nc(C2CCCN(C(=O)c3ccc(OC)cc3)C2)no1 (stereo not given) | 87.64
COc1ccc2c(c1)CCCN2C(=O)c1cccc(N(C)C)c1 | -8.665
CCc1ocnc1C(=O)N1CCC2(CCCN(CC(C)(C)C)C2=O)C1 (stereo not given) | 100.3
COCCN(CCOC)c1nc2c(s1)c(C)nn2C | 0.9407
Cn1nnc2c1C(COCC1CC1)CN(C(=O)Cc1ccsc1)C2 (stereo not given) | 2.514
O=C(NCc1ccccc1)N1CCC(Oc2ncccc2Cl)CC1 | 6.296
O=C(NCc1ccco1)[C@H]1C[C@H]2OCC[C@H]2N(C(=O)c2ccnnc2)C1 | 110.4
CC(C)c1n[nH]c(C(=O)Nc2cc[nH]n2)c1Br | -7.047
Cn1cc(S(=O)(=O)NCCc2nnc3ccccn23)cn1 | -3.582
CC1(C)OC(=O)N(CCOc2ccc(F)cc2)C1=O | 112.1
Cc1nnc2n1CCN(CC(=O)Nc1cc(C(C)C)no1)C2 | 1.962
CCn1ncnc1C1CC(=O)NCc2nc(N)sc21 (stereo not given) | 74.2
Cc1nc(C)n(CC2CCCN(Cc3ccc(F)cc3C#N)C2)n1 (stereo not given) | 96.96
CCCN1CC2(CCN(C)CC2)CC1C(=O)NCCn1nc(C)nc1C (stereo not given) | -19.15
